Several values for one entry are separate records, joined by “and”; a condition that tells them apart may be missing. Equal values may be shown once. Records with an inconclusive call do not appear. Where a call stands in place of a potency, no number is given. The source holds several records for some structures; these can differ, active in one and inactive in another. Activity calls are given as the source filed them. Unless noted, the call rests on the fitted dose curve; in most records, active means well fitted curve in the direction sought with a large enough effect in the repeat runs; inconclusive means weak or mixed curves; inactive means no such curve, though single readings can be large; an effect the other way counts as inactive or inconclusive.
How the values were obtained:
[1] = qHTS assay to identify small molecule antagonists of the glucocorticoid receptor (GR) signaling pathway - cell viability counter screen (AID 720693); further: nearly all actives have a fitted effect of over 55% in size
[2] = qHTS assay for identifying genotoxic compounds that show differential cytotoxicity against isogenic chicken DT40 cell lines with known DNA damage response pathways - wild type cell line (AID 743012); further: nearly all actives have a fitted effect of over 60% in size; further: potency means the concentration at half of the fitted maximal effect
Method in brief: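 300 wt DT40 cells/well; cpd (DMSO) pintool-transferred after ~0.5 h at 37 C/5% CO2; 40 h incubation; CellTiter-Glo added, 30 min RT; luminescence read.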

[3] = qHTS assay for identifying genotoxic compounds that show differential cytotoxicity against isogenic chicken DT40 cell lines with known DNA damage response pathways - Rev3 mutant cell line (AID 743014); further: nearly all actives have a fitted effect of over 55% in size; further: potency means the concentration at half of the fitted maximal effect
[4] = qHTS assay for identifying genotoxic compounds that show differential cytotoxicity against isogenic chicken DT40 cell lines with known DNA damage response pathways - Rad54/Ku70 mutant cell line (AID 743015); further: nearly all actives have a fitted effect of over 60% in size; further: potency means the concentration at half of the fitted maximal effect
[5] = qHTS assay to identify small molecule antagonists of the androgen receptor (AR) signaling pathway - cell viability counter screen (AID 743033; further: nearly all actives have a fitted effect of over 45% in size; further: potency means the concentration at half of the fitted maximal effect)
[6] = qHTS assay to identify small molecule antagonists of the androgen receptor (AR) signaling pathway using the MDA cell line - cell viability counter screen (AID 743041; further: nearly all actives have a fitted effect of over 45% in size)
Method in brief: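 In this qHTS counter assay, fluorescence intensity after CellTiter-Fluor addition indicated viability of MDA-kb2 AR-luc cells given compounds and R1881 for 16 h at 37C.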

[7] = molecular target: Androgen receptor (Homo sapiens) (UniProt P10275); experiment: qHTS assay to identify small molecule antagonists of the androgen receptor (AR) signaling pathway (AID 743035; active means well fitted inhibition curve with a large enough effect in the signal ratio in the repeat runs, not every such curve was filed as active; the % refers to the signal ratio)
Method in brief: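 In this cell-based reporter screen, compounds were tested in concentration series against R1881-activated HEK293 cells expressing beta-lactamase under UAS control; after 16 h at 37C, FRET substrate was added and fluorescence read 2 h later.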

[8] = molecular target: Androgen receptor (Homo sapiens) (UniProt P10275); experiment: qHTS assay to identify small molecule agonists of the androgen receptor (AR) signaling pathway (AID 743036; active means well fitted activation curve with a large enough effect in the signal ratio in the repeat runs, with a control signal flat, not every such curve was filed as active; the % refers to the signal ratio)
Method in brief: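 Beta-lactamase under UAS control, stably integrated in HEK293 GripTite cells, reports receptor activation. After 16 h compound treatment, cells received FRET substrate for 2 h at room temperature before fluorescence reading.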

[9] = molecular target: Androgen receptor (Homo sapiens) (UniProt P10275); experiment: qHTS assay to identify small molecule agonists of the androgen receptor (AR) signaling pathway using the MDA cell line (AID 743040; further: nearly all actives have a fitted effect of over 20% in size)
Method in brief: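 Cell-based luciferase reporter: MDA-kb2, MMTV promoter (AR + GR response elements). 16 h compound exposure at 37C; ONE-Glo, 30 min RT, luminescence.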

[10] = molecular target: Androgen receptor (Homo sapiens) (UniProt P10275); experiment: qHTS assay to identify small molecule antagonists of the androgen receptor (AR) signaling pathway using the MDA cell line (AID 743042; further: nearly all actives have a fitted effect of over 55% in size; further: potency means the concentration at half of the fitted maximal effect)
Method in brief: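 MDA-kb2 cells (human breast carcinoma, stably carrying an MMTV-luciferase reporter responsive to AR and GR) were plated at 3,000 cells/well and preincubated 5 hr at 37C, then given compound plus R1881 agonist for 16 h. ONE-Glo luminescence was read.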

Sequence of Androgen receptor (Homo sapiens) (P10275 whole entry, looked up): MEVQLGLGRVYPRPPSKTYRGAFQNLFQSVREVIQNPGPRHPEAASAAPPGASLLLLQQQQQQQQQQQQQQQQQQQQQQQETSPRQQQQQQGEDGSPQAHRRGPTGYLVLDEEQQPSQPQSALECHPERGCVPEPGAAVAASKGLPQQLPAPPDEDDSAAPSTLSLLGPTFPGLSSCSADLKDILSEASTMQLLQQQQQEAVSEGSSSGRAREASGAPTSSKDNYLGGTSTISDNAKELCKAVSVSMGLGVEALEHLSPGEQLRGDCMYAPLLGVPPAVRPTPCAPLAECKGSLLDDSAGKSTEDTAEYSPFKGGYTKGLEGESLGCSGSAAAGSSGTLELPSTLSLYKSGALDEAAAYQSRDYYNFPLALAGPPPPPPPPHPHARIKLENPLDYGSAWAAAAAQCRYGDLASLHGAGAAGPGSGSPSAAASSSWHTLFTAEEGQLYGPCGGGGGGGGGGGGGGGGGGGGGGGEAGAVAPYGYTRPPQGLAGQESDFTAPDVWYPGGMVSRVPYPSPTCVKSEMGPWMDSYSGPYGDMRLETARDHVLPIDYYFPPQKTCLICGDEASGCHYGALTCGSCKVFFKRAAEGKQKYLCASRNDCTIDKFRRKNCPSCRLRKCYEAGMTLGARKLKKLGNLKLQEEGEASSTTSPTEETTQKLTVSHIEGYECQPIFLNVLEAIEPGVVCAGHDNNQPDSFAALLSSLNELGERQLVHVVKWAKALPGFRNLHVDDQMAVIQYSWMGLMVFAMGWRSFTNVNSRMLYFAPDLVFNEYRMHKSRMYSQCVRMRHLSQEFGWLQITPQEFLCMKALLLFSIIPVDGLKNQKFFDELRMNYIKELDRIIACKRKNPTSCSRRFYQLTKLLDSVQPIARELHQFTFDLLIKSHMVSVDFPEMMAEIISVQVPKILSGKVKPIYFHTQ

Structure (SMILES)	Potency [1]	Potency [2]	Potency [3]	Potency [4]	Potency [5]	Potency [6]	Potency [7]	outcome [8]	Potency [9]	Potency [10]
c1ccc2c(c1)ccc1cc3c(ccc4ccccc43)cc12	inactive	inactive	inactive	inactive	inactive	inactive	–	–	–	–
C[N+](C)(C)CCO	inactive	inactive	inactive	inactive	inactive	inactive	–	–	–	–
NCCOCCO	inactive	inactive	–	inactive	inactive	inactive	–	–	–	–
CC(C)(C)c1cccc(C(C)(C)C)c1O	inactive	inactive	–	inactive	inactive	inactive	–	–	–	–
CCCCCCCCCCCCCO	inactive	inactive	–	inactive	inactive	inactive	–	–	–	–
Nc1ccc2c(O)cc(S(=O)(=O)O)cc2c1	inactive	inactive	–	inactive	inactive	–	–	–	–	–
CC1(C)C(C=C(Cl)Cl)C1C(=O)OCc1cccc(Oc2ccccc2)c1 (stereo unspecified)	–	inactive	inactive	inactive	inactive	inactive	inactive	inactive	inactive	inactive
CCCCCCC(C)O (stereo unspecified)	inactive	inactive	–	inactive	inactive	inactive	–	–	–	–
CCO[Si](CCCNC(N)=O)(OCC)OCC	inactive	inactive	–	inactive	inactive	inactive	–	–	–	–
CC(=O)Oc1ccc(C(c2ccc(OC(C)=O)cc2)c2ccccn2)cc1	inactive	23.7 µM (active) and inactive	–	–	inactive	–	inactive	inactive	inactive	0.765 µM (active)
Cc1ccc(N)c([N+](=O)[O-])c1	inactive	inactive	–	inactive	inactive	inactive	–	–	–	–
O=S1(=O)CCCO1	inactive	inactive	–	inactive	inactive	inactive	–	–	–	–
CC(=O)Oc1c(C)c(C)c2c(c1C)CC[C@@](C)(CCC[C@H](C)CCC[C@H](C)CCCC(C)C)O2	inactive	–	–	–	inactive	inactive	–	–	–	–
Cc1cccc(Nc2ccccc2C(=O)O)c1C	inactive	inactive	–	inactive and 61.1 µM (active)	inactive	inactive	–	–	–	–
OCCNCCO	inactive	inactive	–	inactive	inactive	inactive	–	–	–	–
C[C@]12CC[C@@H]3c4ccc(O)cc4CC[C@H]3[C@@H]1CC[C@H]2O	–	44 µM (active) and 48.6 µM (active)	24.8 µM (active) and 48.6 µM (active)	27.8 µM (active) and 54.5 µM (active)	inactive	inactive	–	–	–	–
CN1CCOCC1	inactive	inactive	–	inactive	inactive	inactive	–	–	–	–
c1ccc2ncccc2c1	inactive	inactive	–	inactive	inactive	inactive	–	–	–	–
CC[C@]12CCCN3CCc4c(n(c5ccccc45)[C@@](O)(C(=O)OC)C1)[C@@H]32	inactive	inactive	–	inactive	inactive	inactive	inactive	inactive	inactive	inactive
C=C[Si](OCCOC)(OCCOC)OCCOC	inactive	43.3 µM (active)	–	inactive and 30.6 µM (active)	inactive	inactive	–	–	–	–
Nc1ccc2c(c1)C(=O)c1ccccc1C2=O	inactive	–	60 µM (active) and inactive	9.51 µM (active) and 12.2 µM (active)	48.1 µM (active) and inactive	inactive	–	–	–	–
C1CN(SSN2CCOCC2)CCO1	inactive	27.3 µM (active)	42.8 µM (active) and 27.3 µM (active)	19.3 µM (active)	–	inactive	–	–	–	–
CCCOCCO	inactive	inactive	inactive	inactive	inactive	inactive	–	–	–	–
O=C(O)CCCC(=O)O	inactive	inactive	–	inactive	inactive	inactive	–	–	–	–
c1ccc2c(c1)[nH]c1ccccc12	–	inactive	inactive	inactive	inactive	inactive	inactive	inactive	inactive	inactive
O=C(O)CCCCCCCCCCCC(=O)O	–	inactive	inactive	inactive	inactive	inactive	–	–	–	–
CN(C)/N=N/c1nc[nH]c1C(N)=O	–	inactive	inactive	62 µM (active)	inactive	inactive	–	–	–	–
Cc1ccc(/C(=C\CN2CCCC2)c2ccccn2)cc1	–	26.6 µM (active) and 57.3 µM (active)	inactive and 57.3 µM (active)	23.7 µM (active) and 64.3 µM (active)	inactive	inactive	–	–	–	–
COC(=O)C(C)Oc1ccc(Oc2ncc(C(F)(F)F)cc2Cl)cc1 (stereo unspecified)	–	–	–	–	inactive	inactive	–	–	–	–

Source: PubChem BioAssay (Tox21)
